Measured values as given in the supplement of paper PMC10849652.
About 8,800 targets were measured; listed, in parts, are those with a hit and a random draw of the rest. About 0.5% of all pairs of compound and target were hits. Values without a mark were called inactive.

Key:
Test in all cases: log2 fold change, soluble protein after heating vs DMSO (PISA); higher = thermal stabilisation; K562 lysate, 10 uM; active = over 0.2 and 3.5 SD of the protein, either way, in both replicates (recomputed)
vemurafenib = compound: CCCS(=O)(=O)Nc1ccc(F)c(C(=O)c2c[nH]c3ncc(-c4ccc(Cl)cc4)cc23)c1F [vemurafenib]
Procedure, shortened: (§1)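 K562 pellets were dounce-homogenised in PBS pH 7.4 containing 1 mM MgCl2, and the crude extract, at 1 mg/mL protein, was exposed to 10 μM compound for 30 min. Aliquots were heated for 3 min across 48°C-58°C, pooled, brought to 0.5% NP-40 at 4°C and spun at 21,000xg for 90 min, with the supernatant taken as soluble protein. TMTpro 16plex LC-MS/MS with equalised channel sums quantified that protein. Values are log-two fold changes in thermal stability relative to solvent controls, taken from duplicates.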

barasertib = compound: CCN(CCCOc1ccc2c(Nc3cc(CC(=O)Nc4cccc(F)c4)[nH]n3)ncnc2c1)CCOP(=O)(O)O [barasertib]
Procedure, shortened: as §1

[1] = compound: CC[C@@H]1C(=O)N(C)c2cnc(Nc3ccc(C(=O)NC4CCN(C)CC4)cc3OC)nc2N1C1CCCC1
Procedure, shortened: as §1

[2] = compound: CCn1c(C(=O)N(C2CC2)C2CC2)cc2c3c(ncn3C)c(Nc3cc(C)n(C)n3)nc21
Procedure, shortened: as §1

[3] = compound: CCn1cc(-c2ccnc3[nH]c(-c4cccc(CN(C)C)c4)cc23)c(-c2ccc(NC(=O)N(C)C)cc2)n1
Procedure, shortened: as §1

[4] = compound: CN1CCC(CNc2ccc3ncc(-c4cccc(OC(F)(F)F)c4)n3n2)CC1
Procedure, shortened: as §1

saracatinib = compound: CN1CCN(CCOc2cc(OC3CCOCC3)c3c(Nc4c(Cl)ccc5c4OCO5)ncnc3c2)CC1 [saracatinib]
Procedure, shortened: as §1

sotrastaurin = compound: CN1CCN(c2nc(C3=C(c4c[nH]c5ccccc45)C(=O)NC3=O)c3ccccc3n2)CC1 [sotrastaurin]
Procedure, shortened: as §1

alvocidib = compound: CN1CC[C@H](c2c(O)cc(O)c3c(=O)cc(-c4ccccc4Cl)oc23)[C@H](O)C1 [alvocidib]
Procedure, shortened: as §1

Tubastatin A = compound: CN1CCc2c(c3ccccc3n2Cc2ccc(C(=O)NO)cc2)C1 [Tubastatin A]
Procedure, shortened: as §1

[5] = compound: CNC(=O)C1=CC=CC=C1NC2=NC(=NC=C2Cl)NC3=C(C=C(C=C3)N4CCOCC4)OC
Procedure, shortened: as §1

defactinib = compound: CNC(=O)c1ccc(Nc2ncc(C(F)(F)F)c(NCc3nccnc3N(C)S(C)(=O)=O)n2)cc1 [defactinib]
Procedure, shortened: as §1

[6] = compound: CNc1nc(-c2ccc3c(N)n[nH]c3c2)cc(N2C[C@@H](C(=O)NC3CCCCC3)CC[C@H]2C)n1
Procedure, shortened: as §1

encorafenib = compound: COC(=O)N[C@@H](C)CNc1nccc(-c2cn(C(C)C)nc2-c2cc(Cl)cc(NS(C)(=O)=O)c2F)n1 [encorafenib]
Procedure, shortened: as §1

[7] = compound: COC(=O)[C@H](CCSC)NC(=O)C1=C(C=C(C=C1)NC[C@H](CS)N)C2=CC=CC=C2
Procedure, shortened: as §1

alisertib = compound: COc1cc(Nc2ncc3c(n2)-c2ccc(Cl)cc2C(c2c(F)cccc2OC)=NC3)ccc1C(=O)O [alisertib]
Procedure, shortened: as §1

gefitinib = compound: COc1cc2ncnc(Nc3ccc(F)c(Cl)c3)c2cc1OCCCN1CCOCC1 [gefitinib]
Procedure, shortened: as §1

[8] = compound: CCCS(=O)(=O)Nc1ccc(F)c(C(=O)c2c[nH]c3ncc(Cl)cc23)c1F
Procedure, shortened: as §1

volasertib = compound: CC[C@@H]1C(=O)N(C)c2cnc(Nc3ccc(C(=O)N[C@H]4CC[C@H](N5CCN(CC6CC6)CC5)CC4)cc3OC)nc2N1C(C)C [volasertib]
Procedure, shortened: as §1

[9] = compound: COc1cc2nc(-c3cc(F)ccc3O)nc(N[C@@H]3CNC[C@H]3C(C)(C)O)c2cc1OC
Procedure, shortened: as §1

Sequence of UniProt A6NHL2 (A6NHL2 whole entry, looked up): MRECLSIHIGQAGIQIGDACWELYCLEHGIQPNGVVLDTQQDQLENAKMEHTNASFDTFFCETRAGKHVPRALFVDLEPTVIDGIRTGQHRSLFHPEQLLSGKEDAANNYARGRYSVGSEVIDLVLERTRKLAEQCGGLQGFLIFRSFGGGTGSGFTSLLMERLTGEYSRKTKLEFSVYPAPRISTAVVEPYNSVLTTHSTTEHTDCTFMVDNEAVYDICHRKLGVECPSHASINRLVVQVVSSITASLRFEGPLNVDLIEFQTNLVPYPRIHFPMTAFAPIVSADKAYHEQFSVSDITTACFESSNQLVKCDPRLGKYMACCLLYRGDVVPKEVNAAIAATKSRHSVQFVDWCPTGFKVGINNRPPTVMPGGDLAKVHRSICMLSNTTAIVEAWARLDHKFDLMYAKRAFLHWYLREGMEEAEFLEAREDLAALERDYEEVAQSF
Sequence of UniProt Q9H5L6 (Q9H5L6 whole entry, looked up): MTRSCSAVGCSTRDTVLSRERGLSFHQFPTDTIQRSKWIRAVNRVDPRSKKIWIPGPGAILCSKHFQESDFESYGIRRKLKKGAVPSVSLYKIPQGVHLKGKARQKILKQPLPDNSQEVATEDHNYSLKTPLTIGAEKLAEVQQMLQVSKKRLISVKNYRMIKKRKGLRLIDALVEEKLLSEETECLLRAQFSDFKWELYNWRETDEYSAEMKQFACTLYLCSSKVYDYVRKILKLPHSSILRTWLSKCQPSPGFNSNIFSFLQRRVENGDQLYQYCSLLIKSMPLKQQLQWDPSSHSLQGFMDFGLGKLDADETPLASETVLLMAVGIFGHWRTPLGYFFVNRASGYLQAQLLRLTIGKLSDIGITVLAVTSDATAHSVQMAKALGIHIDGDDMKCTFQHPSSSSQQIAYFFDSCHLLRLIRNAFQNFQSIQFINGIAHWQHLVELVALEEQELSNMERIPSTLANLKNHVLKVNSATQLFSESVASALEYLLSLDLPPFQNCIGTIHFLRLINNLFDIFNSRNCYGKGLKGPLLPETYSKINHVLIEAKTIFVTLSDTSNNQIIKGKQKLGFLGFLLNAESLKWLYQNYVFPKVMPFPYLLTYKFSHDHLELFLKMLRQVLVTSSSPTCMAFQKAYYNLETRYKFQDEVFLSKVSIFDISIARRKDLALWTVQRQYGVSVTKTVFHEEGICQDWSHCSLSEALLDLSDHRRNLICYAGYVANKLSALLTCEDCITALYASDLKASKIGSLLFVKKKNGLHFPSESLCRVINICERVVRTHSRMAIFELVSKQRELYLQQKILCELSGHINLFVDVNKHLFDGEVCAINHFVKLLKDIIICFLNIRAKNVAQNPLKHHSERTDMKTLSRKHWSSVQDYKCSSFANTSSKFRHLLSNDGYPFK
Sequence of UniProt Q9NPG3 (Q9NPG3 whole entry, looked up): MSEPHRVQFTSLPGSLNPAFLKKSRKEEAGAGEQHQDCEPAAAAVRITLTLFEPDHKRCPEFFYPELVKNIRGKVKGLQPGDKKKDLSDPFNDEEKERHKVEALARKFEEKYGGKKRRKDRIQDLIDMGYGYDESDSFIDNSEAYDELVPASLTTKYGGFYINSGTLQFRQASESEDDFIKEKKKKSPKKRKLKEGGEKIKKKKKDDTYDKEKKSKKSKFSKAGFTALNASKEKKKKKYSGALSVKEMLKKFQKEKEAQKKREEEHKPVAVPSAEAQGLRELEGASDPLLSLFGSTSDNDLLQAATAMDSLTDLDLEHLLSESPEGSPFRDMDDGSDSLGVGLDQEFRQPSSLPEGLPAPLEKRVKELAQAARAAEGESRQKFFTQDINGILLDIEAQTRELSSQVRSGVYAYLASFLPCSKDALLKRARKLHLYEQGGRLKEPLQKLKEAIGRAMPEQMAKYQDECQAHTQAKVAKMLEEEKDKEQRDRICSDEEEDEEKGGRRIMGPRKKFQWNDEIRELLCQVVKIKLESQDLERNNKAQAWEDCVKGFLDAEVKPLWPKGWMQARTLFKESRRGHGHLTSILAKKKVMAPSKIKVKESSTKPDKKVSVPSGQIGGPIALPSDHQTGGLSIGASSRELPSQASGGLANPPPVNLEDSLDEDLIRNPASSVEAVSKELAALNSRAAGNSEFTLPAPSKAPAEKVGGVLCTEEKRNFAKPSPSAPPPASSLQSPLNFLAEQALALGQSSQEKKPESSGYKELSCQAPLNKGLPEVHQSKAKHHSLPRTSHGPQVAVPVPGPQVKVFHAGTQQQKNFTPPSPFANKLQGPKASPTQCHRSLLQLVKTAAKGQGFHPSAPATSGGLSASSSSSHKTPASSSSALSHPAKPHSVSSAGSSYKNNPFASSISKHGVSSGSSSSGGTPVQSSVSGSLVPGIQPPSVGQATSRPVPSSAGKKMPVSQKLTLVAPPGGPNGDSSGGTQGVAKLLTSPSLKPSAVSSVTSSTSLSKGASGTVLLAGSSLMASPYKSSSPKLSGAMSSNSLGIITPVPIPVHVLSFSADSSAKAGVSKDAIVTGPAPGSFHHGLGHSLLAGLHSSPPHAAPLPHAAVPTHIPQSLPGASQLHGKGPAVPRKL
Sequence of UniProt Q9Y5Z9 (Q9Y5Z9 whole entry, looked up): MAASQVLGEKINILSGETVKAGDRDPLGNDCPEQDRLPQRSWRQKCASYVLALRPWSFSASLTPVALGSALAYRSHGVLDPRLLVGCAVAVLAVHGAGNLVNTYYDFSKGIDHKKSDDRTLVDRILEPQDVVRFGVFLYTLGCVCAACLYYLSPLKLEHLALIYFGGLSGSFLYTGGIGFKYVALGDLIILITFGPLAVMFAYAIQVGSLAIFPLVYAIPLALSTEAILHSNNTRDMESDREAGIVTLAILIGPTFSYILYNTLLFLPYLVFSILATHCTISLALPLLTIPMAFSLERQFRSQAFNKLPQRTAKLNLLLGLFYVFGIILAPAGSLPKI
Sequence of UniProt Q9P0S9 (Q9P0S9 whole entry, looked up): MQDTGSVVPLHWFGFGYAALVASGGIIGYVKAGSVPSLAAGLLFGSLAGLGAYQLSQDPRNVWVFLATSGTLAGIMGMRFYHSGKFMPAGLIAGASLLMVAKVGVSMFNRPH
Sequence of UniProt Q9H3M7 (Q9H3M7 whole entry, looked up): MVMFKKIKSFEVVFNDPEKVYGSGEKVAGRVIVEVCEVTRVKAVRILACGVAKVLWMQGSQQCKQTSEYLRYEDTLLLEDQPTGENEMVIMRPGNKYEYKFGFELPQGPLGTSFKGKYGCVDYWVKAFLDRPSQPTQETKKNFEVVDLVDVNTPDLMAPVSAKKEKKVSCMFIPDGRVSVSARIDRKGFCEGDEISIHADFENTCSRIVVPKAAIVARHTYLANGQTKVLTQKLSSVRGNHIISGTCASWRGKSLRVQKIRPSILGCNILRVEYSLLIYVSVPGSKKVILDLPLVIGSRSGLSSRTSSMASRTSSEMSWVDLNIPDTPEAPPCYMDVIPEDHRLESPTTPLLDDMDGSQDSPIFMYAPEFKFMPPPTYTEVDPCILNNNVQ
Sequence of UniProt Q9BZL1 (Q9BZL1 whole entry, looked up): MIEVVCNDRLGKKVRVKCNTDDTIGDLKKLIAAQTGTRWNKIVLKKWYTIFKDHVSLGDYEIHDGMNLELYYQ
Sequence of UniProt O75382 (O75382 whole entry, looked up): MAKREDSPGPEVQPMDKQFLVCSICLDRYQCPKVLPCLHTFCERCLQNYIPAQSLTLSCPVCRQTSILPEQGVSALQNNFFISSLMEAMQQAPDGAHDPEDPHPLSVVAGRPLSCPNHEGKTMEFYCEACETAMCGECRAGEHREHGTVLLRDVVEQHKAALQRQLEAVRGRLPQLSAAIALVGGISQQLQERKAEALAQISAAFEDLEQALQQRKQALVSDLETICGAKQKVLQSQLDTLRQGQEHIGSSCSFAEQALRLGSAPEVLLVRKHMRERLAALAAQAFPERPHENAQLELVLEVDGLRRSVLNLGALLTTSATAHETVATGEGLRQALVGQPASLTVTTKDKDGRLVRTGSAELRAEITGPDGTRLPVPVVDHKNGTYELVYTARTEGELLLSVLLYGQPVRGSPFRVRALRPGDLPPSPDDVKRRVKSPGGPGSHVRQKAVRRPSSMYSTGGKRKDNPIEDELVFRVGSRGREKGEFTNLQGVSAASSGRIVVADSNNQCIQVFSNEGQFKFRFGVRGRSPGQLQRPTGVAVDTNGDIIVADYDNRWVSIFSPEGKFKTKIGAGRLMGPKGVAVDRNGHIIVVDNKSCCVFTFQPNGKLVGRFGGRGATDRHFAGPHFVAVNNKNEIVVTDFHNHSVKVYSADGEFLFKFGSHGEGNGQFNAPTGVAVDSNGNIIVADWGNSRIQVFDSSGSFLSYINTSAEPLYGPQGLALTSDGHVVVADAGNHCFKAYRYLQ

Row | Target | log2 fold change (vemurafenib) | log2 fold change (barasertib) | log2 fold change [1] | log2 fold change [2] | log2 fold change [3] | log2 fold change [4] | log2 fold change (saracatinib) | log2 fold change (sotrastaurin) | log2 fold change (alvocidib) | log2 fold change (Tubastatin A) | log2 fold change [5] | log2 fold change (defactinib) | log2 fold change [6] | log2 fold change (encorafenib) | log2 fold change [7] | log2 fold change (alisertib) | log2 fold change (gefitinib) | log2 fold change [8] | log2 fold change (volasertib) | log2 fold change [9]
1 | TXNIP (UniProt Q9H3M7) | 0.008 | -0.005 | -0.006 | 0.016 | 0.209 | -0.11 | -0.07 | 0.016 | 0.017 | -0.021 | 0.037 | 0.042 | 0.046 | 0.011 | 0.067 | -0.015 | -0.004 | – | – | –
2 | TMEM14C (UniProt Q9P0S9) | 0.027 | -0.038 | 0.129 | -0.053 | – | – | -0.088 | 0.06 | – | -0.463 (active) | 0.033 | 0.205 | 0.011 | 0.004 | 0.022 | -0.011 | 0.003 | 0.087 | 0.045 | -0.168
3 | THAP9 (UniProt Q9H5L6) | 0.199 | 0.117 | 0.309 | -0.401 | -0.66 (active) | 0.151 | 0 | 0.076 | -0.249 | 0.053 | – | -0.067 | 0.476 | -0.009 | 0.085 | – | – | 0.07 | 0.088 | 0.179
4 | TUBAL3 (UniProt A6NHL2) | 0.084 | -0.011 | -0.122 | -0.196 | -0.413 | 0.284 | 0.001 | – | -0.276 | 0.109 | -0.179 | -0.093 | 0.039 | 0.03 | 0.032 | 0.135 | -0.057 | -0.024 | 0.041 | 0.088
5 | UBIAD1 (UniProt Q9Y5Z9) | -0.004 | – | 0.005 | -0.083 | 0.045 | -0.335 | -0.036 | -0.079 | -0.016 | 0.025 | 0.008 | 0.031 | 0.157 | 0.067 | -0.102 | 0.112 | -0.048 | 0.043 | 0.046 | -0.061
6 | UBN1 (UniProt Q9NPG3) | -0.053 | – | 0.1 | – | -0.127 | 0.057 | 0.04 | 0.133 | -0.176 | – | – | -0.044 | -0.076 | 0.059 | 0.088 | – | – | -0.069 | 0.005 | 0.09
7 | UBL5 (UniProt Q9BZL1) | 0.014 | 0.036 | -0.015 | -0.028 | -0.126 | 0.097 | -0.007 | -0.186 | -0.117 | 0.023 | -0.048 | 0.041 | -0.045 | -0.012 | -0.06 | 0.039 | -0.141 | – | – | –
8 | TNIK (UniProt C9J338) | 0.151 | 0.028 | 0.171 | – | -0.51 | 0.341 | 0.033 | -0.026 | -0.155 | – | -0.211 | -0.014 | 0.306 | -0.012 | 0.005 | – | – | 0.064 | -0.011 | 0.076
9 | UBR4 isoform 4 (UniProt Q5T4S7) | 0.02 | – | -0.096 | 0.077 | – | – | 0.061 | – | – | -0.337 | -0.16 | -0.032 | 0.144 | -0.028 | 0.062 | – | – | -0.1 | -0.104 | 0.064
10 | TRIM3 (UniProt O75382) | 0.13 | – | -0.029 | – | – | – | – | – | – | – | 0.06 | -0.095 | – | 0.034 | 0.041 | – | – | -0.085 | 0.09 | 0.069
